Assay results: PubChem BioAssay (NCATS)
Inconclusive results are not listed. Activity calls are given as the source filed them. Unless noted, calls come from the whole dose curve; as a rule, active = well fitted curve in the direction sought with a large enough effect; inconclusive = small, poorly fitted or top-dose-only effect, or another doubt; inactive = no such curve, though single readings can be large; an effect the other way counts as inactive or inconclusive.

Columns and labels:
[1] = target: Mitogen-activated protein kinase 10 (Mus musculus) (UniProt Q61831); assay: JNK3 AlphaScreen Assay (AID 530; active = well fitted curve in either direction with a large enough effect, not every such curve was filed as active;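 note: kinase came from lysate of stimulated human HepG2 cells; signal reports phosphorylation of biotinylated GST-cJun 1-79 at Ser73 with 10 µM ATP; % is set by controls: 0 for no effect and ±100 for the full control effect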)
Outline: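 Inhibitors reduce antibody binding to phosphorylated biotin-cJun, lowering AlphaScreen luminescence. Lysates from HepG2 cells pre-activated by IL-1beta plus TNF-alpha supplied JNK3; compounds were titrated.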

[2] = Cell Viability - Mesenchymal (AID 546);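 note: cells exposed to compound for 40 hours before reading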
Outline: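 Normal human renal glomerulus-derived kidney mesenchymal cells, 1000 per well in complete medium, were treated with compounds for 40 hr at 37 °C. Viability was read as intracellular ATP by CellTiter-Glo luminescence; AC50 values came from Hill-equation fits of qHTS concentration-response data.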

[3] = Cellular Toxicity (caspase-3) HepG2 (AID 654);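 note: cells exposed to compound for 16 hours before reading; 0% = DMSO alone and 100% = caspase signal from 100 µM tamoxifen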
Outline: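 HepG2 cells (1500/well) were treated 16 h at 37 °C in complete medium, then caspase 3/7 activity was read by Caspase-Glo luminescence. Data were normalized to DMSO and 100 uM tamoxifen; AC50 came from Hill-equation fits of qHTS concentration-response.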

[4] = Cellular Toxicity (caspase-3) Jurkat (AID 655); conditions: Jurkat caspase-3 activation, luminescence; caspase-3 activation: at 92.2 µM (top of the series), DMSO = 0%, tamoxifen = 100%;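 note: cells exposed to compound for 16 h at 37 °C before reading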
Outline: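 Jurkat cells (5000/well) in complete medium exposed 16 h at 37 C; caspase-3/7 activity read by Caspase-Glo luminescence after 20 min at room temperature. Normalized to DMSO and 100 uM tamoxifen; AC50 from Hill fits.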

[5] = Cellular Toxicity (caspase-3) SHSY5Y (AID 657)
Outline: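 SH-SY5Y human neuroblastoma cells, 1500/well, exposed to compound for 16 hours at 37 °C in complete medium. Caspase-3/7 activity read by Caspase-Glo luminescence after 1 hr at room temperature, normalized to DMSO and 10 uM staurosporine; AC50 from Hill fit.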

[6] = Cellular Toxicity (caspase-3) SK-N-SH (AID 661);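 note: 0% = DMSO basal and 100% = 10 µM staurosporine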
Outline: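 Human SK-N-SH neuroblastoma cells, 1500/well, were exposed to compounds for 16 hours at 37 °C. Caspase-Glo 3/7 luminescence was normalized to DMSO (basal) and 10 uM staurosporine (100%), and AC50 came from a Hill fit.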

[7] = Cellular Toxicity (caspase-3) Hek293 (AID 664); conditions: HEK293 caspase-3 activation, DMSO = 0%, 100 µM tamoxifen = 100%; at 92.2 µM (top of the series);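 note: cells exposed to compound for 16 h at 37 °C before readout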
Outline: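 HEK293 cells in complete medium treated 16 h at 37 °C, then Caspase-Glo 3/7 luminescence read after 20 min at room temperature. Normalized to DMSO and 100 uM tamoxifen; AC50 from Hill fit of concentration-response.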

[8] = Cellular Toxicity (caspase-3) NIH 3T3 (AID 666);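 note: caspase signal read after 16 h compound exposure; 0% = DMSO basal and 100% = 100 µM tamoxifen stimulation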
Outline: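 Mouse NIH 3T3 fibroblasts (1000/well) treated 16 h at 37 C; caspase-3/7 activity measured by Caspase-Glo 3/7 luminescence after 20 min. Normalized to DMSO and 100 uM tamoxifen; AC50 from Hill fits.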

[9] = Cell Viability - LYMP2-009 (AID 968);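 note: 0% = DMSO alone and the full-kill end = tetraoctylammonium bromide at 92 µM; nearly all actives have a fitted effect of over 55% in size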
[10] = Cell Viability - LYMP2-019 (AID 973);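 note: 0% = DMSO alone and full effect = 92 µM tetraoctylammonium bromide; nearly all actives have a fitted effect of over 55% in size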
Outline: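 Human lymphoblastoid LYMP2-019 cells (2500/well) preincubated 5 h at 37 C, then treated 24 h at 37 C in complete medium. Viability by CellTiter-Glo ATP luminescence after 30 min at room temperature; AC50 from Hill fits.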

[11] = Cell Viability - LYMP2-023 (AID 975);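 note: cellular ATP measured by luciferase luminescence as viability proxy; cells exposed to compound for 24 hours at 37 °C; plate controls were DMSO only for no effect and 92 µM tetraoctylammonium bromide control for full effect; nearly all actives have a fitted effect of over 55% in size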
Outline: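 LYMP2-023 human lymphoblastoid cells, 2500/well, preincubated 5 hr at 37 C, then compound-treated 24 hr at 37 C in complete medium. CellTiter-Glo luminescence (ATP) after 30 min at room temperature; AC50 from Hill-equation fits; tetraoctylammonium bromide positive control.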

[12] = Cell Viability - LYMP2-002 (AID 977);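 note: plate controls were DMSO only for no effect and 92 µM tetraoctylammonium bromide for full effect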
Outline: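 Luminescent ATP readout (CellTiter-Glo, 30 min room temperature) after 24 h compound exposure at 37 C of a human lymphoblastoid line, 2500 cells/well. AC50 values derived by standard Hill fitting of qHTS concentration-response data.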

[13] = Cell Viability - LYMP2-008 (AID 980); note: % is set by controls: 0 for no effect and ±100 for the full control effect; nearly all actives have a fitted effect of over 60% in size
Outline: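 LYMP2-008 lymphoblastoid cells (2500/well) plated 5 h, then treated 24 h at 37 C in complete medium. Viability read as intracellular ATP by CellTiter-Glo luminescence after 30 min at room temperature; AC50 from Hill fits.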

[14] = Cell Viability - LYMP2-024 (AID 988);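 note: plate controls were DMSO only for no effect and 92 µM tetraoctylammonium bromide for full effect; nearly all actives have a fitted effect of over 60% in size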
Outline: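 Human lymphoblastoid LYMP2-024 cells (2500/well) rested 5 hr, then treated with compound for 24 hr at 37 C in complete medium. Viability was measured as intracellular ATP by CellTiter-Glo luminescence. AC50 values came from Hill-equation fits.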

[15] = qHTS assay for small molecule activators of the p53 signaling pathway (AID 651743; active = well fitted activation curve with a large enough effect in the signal ratio, not every such curve was filed as active; the % refers to the signal ratio; note: % of control where 0% means no effect); conditions: HCT-116 p53RE-bla, beta-lactamase FRET ratio, 16 h; activation: stronger effect = higher value
Outline: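 Cell-based beta-lactamase reporter (p53 response elements, HCT-116 background). After a 5-hour preincubation, cells received compound for 16 hours at 37 C; substrate development ran 2 hours at room temperature.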

[16] = target: Tumor necrosis factor (Homo sapiens) (UniProt P01375); assay: qHTS assay to identify small molecules that stimulate Tumor Necrosis Factor-alpha (TNF-alpha) secretion (AID 651757; active = well fitted curve in the direction sought with a large enough effect in the signal ratio; the % refers to the signal ratio; note: 0% is about no effect)
Chain of Tumor necrosis factor (Homo sapiens) (P01375 whole entry, looked up): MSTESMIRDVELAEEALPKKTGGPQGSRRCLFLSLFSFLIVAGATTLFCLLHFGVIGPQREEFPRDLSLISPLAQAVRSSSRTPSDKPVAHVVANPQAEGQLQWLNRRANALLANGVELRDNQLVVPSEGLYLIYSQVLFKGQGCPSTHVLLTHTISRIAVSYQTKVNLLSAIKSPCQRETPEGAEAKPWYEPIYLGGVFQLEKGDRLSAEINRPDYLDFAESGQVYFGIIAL
Outline: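 THP-1 cells (3000/well) exposed to compounds 17 hrs at 37 C. Secreted TNF-alpha detected by HTRF with cryptate- and XL665-labeled anti-TNF-alpha antibodies after 3 hr at room temperature.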

[17] = qHTS assay for small molecule agonists of the antioxidant response element (ARE) signaling pathway measured by Nrf2-dependant transcriptional activity (AID 720636; active = well fitted curve in the direction sought with a large enough effect in the repeat runs; an effect the other way counts as inactive or inconclusive;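 note: HepG2 cells with an ARE-driven luciferase reporter; % of control where 0% means no effect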)
Outline: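 Attachment 6 hr at 37 C, then compound versus DMSO vehicle for 16 hr in ARE-luc HepG2 cells (1% dialyzed FBS); luminescence recorded 30 min after ONE-Glo addition at room temperature.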

[18] = qHTS assay for small molecule antagonists of the retinoid-related orphan receptor gamma (ROR-gamma) signaling pathway - cell viability counter screen (AID 720652; active = well fitted curve in the direction sought with a large enough effect in the repeat runs; an effect the other way counts as inactive or inconclusive;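 note: CHO reporter cells with doxycycline-induced ROR-gamma expression; compound exposure lasted 16 hr before ATP read; % is set by controls: 0 for no effect and ±100 for the full control effect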)
Outline: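 CHO cells carrying TET-inducible ROR and RORE-luciferase reporter, plated 5 hr, then dosed with compound plus doxycycline. After 16 hr at 37 C, viability read as intracellular ATP by CellTiter-Glo luminescence.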

[19] = qHTS assay for cell viability of the p53RE-bla HCT-116 cell line (AID 743292); note: % is set by controls: 0 for no effect and ±100 for the full control effect; nearly all actives have a fitted effect of over 55% in size
Outline: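 Compound-exposed HCT-116 (p53RE-bla) cells, 4,000 per well, were kept 16 h at 37 C following a 5 h preincubation. Cell number was estimated from total ATP by CellTiter-Glo luminescence read after 30 min at room temperature.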

[20] = MultiTox-Fluor Cytotoxicity Assay - LYMP1-001 - Dead Cells (AID 946)
Outline: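 Cytotoxicity as increased dead-cell protease fluorescence (bis-AAF-R110, 485/520 nm), read 60 min after MultiTox-Fluor reagent. Human lymphoblastoid line exposed 16 h; Hill-fitted AC50, with DMSO as 0% and 15 uM tetraoctylammonium bromide as 100%.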

Oc1ccc(Cl)c(Cl)c1
inactive: Potency [1] | Potency [2] | outcome [3] | caspase-3 activation [4] -1.55% | outcome [5] | Potency [6] | caspase-3 activation [7] 0.945% | Potency [8] | Potency [9] | Potency [10] | Potency [11] | Potency [12] | Potency [13] | Potency [14] | activation [15] 2.18% | outcome [16] | Potency [17] | Potency [18] | Potency [19]

CCCCCCCCCCCCCl
inactive: Potency [1] | Potency [2] | outcome [3] | caspase-3 activation [4] 1.16% | caspase-3 activation [7] 2.31% | Potency [8] | outcome [20] | Potency [9] | Potency [10] | Potency [11] | Potency [12] | Potency [14] | activation [15] -1.06% | outcome [16] | Potency [17] | Potency [18] | Potency [19]

O=Cc1ccc2c(c1)OCO2
inactive: Potency [1] | Potency [2] | outcome [3] | outcome [5] | Potency [6] | caspase-3 activation [7] 0.153% | outcome [20] | Potency [9] | Potency [10] | Potency [11] | Potency [12] | outcome [16] | Potency [17] | Potency [19]

Nc1ccccc1-c1ccccc1
inactive: Potency [1] | Potency [2] | outcome [3] | caspase-3 activation [4] 2.93% | outcome [5] | caspase-3 activation [7] 1.72% | outcome [20] | Potency [9] | Potency [10] | Potency [11] | Potency [13] | Potency [14] | activation [15] -6.93% | outcome [16] | Potency [17] | Potency [18]

Nc1ccc(-c2ccccc2)cc1
inactive: Potency [1] | caspase-3 activation [4] 2.52% | Potency [6] | caspase-3 activation [7] 1.62% | Potency [8] | outcome [20] | Potency [10] | Potency [11] | Potency [12] | Potency [13] | Potency [14] | activation [15] -1.6% | Potency [18] | Potency [19]

Cc1ccc2c(C)cccc2c1
inactive: Potency [1] | Potency [2] | outcome [3] | outcome [5] | caspase-3 activation [7] -1.38% | Potency [8] | Potency [9] | Potency [10] | Potency [11] | Potency [12] | Potency [13] | Potency [14] | activation [15] -0.174% | Potency [17] | Potency [18]

O=[N+]([O-])c1ccc(Cl)c(Cl)c1Cl
inactive: Potency [1] | outcome [3] | outcome [5] | Potency [6] | caspase-3 activation [7] -0.669% | Potency [8] | outcome [20] | Potency [9] | Potency [10] | Potency [12] | Potency [14] | activation [15] -2.43% | outcome [16] | Potency [17]

ClC=CCl
inactive: Potency [1] | Potency [2] | outcome [3] | caspase-3 activation [4] 1.45% | outcome [5] | Potency [6] | caspase-3 activation [7] -1.83% | Potency [8] | outcome [20] | Potency [9] | Potency [10] | Potency [11] | Potency [12] | Potency [13] | Potency [14] | activation [15] -3.46% | outcome [16] | Potency [17] | Potency [18] | Potency [19]
